Measurements published in PubChem BioAssay (Tox21).
Inconclusive results are not listed. Activity calls are given as the source filed them. Unless noted, calls follow the shape of the full dose curve.

How the values were obtained:
[1] = Nuclear factor erythroid 2-related factor 2/antioxidant responsive element (Nrf2/ARE) small molecule agonists: qHTS cell viability counter screen in human keratinocytes (AID 1919968; active = well fitted curve in the direction sought with a large enough effect in the repeat runs; an effect the other way counts as inactive or inconclusive; also: nearly all actives have a fitted effect of over 55% in size; also: potency is read from the fitted curve at half-maximal effect)
Procedure, shortened: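 Cytotoxicity was multiplexed with the Nrf2/ARE luciferase assay in the same wells. Stably transfected HaCaT keratinocytes were treated with test compounds for 23 h at 37 C. Cell viability was then measured by CellTiter-Fluor fluorescence.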

[2] = Nuclear factor erythroid 2-related factor 2/antioxidant responsive element (Nrf2/ARE) small molecule agonists: luciferase reporter gene qHTS assay in human keratinocytes (AID 1919969); also: nearly all actives have a fitted effect of over 35% in size; also: potency is read from the fitted curve at half-maximal effect
[3] = molecular target: Gonadotropin-releasing hormone receptor (Homo sapiens) (UniProt P30968); assay: Human gonadotropin-releasing hormone receptor (GnRHR) small molecule agonists, calcium flux assay in GnRHR-HEK293 cells (AID 1920063); also: nearly all actives have a fitted effect of over 35% in size
Sequence of Gonadotropin-releasing hormone receptor (Homo sapiens) (P30968 whole entry, looked up): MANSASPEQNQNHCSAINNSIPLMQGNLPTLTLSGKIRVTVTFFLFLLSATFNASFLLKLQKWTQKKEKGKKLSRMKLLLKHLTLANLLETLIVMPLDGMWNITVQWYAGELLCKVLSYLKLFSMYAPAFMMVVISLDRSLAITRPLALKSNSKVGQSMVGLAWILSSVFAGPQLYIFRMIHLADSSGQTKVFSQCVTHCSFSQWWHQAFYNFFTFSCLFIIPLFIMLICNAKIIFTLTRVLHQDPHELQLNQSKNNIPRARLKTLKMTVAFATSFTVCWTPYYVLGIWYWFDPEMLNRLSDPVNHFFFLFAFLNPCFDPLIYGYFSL
Procedure, shortened: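 Agonist activity was measured as intracellular calcium flux in HEK293 cells engineered to stably express human GnRHR. After dye loading for 1 hour at 37 C, compounds in DMSO were added and fluorescence was followed for 3 minutes.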

[4] = molecular target: KiSS-1 receptor (Homo sapiens) (UniProt Q969F8); assay: Human kisspeptin (KISS1R) small molecule agonists, calcium flux assay in KISS1R-HEK293 cells (AID 1920064; active = well fitted curve in the direction sought with a large enough effect in the repeat runs; an effect the other way counts as inactive or inconclusive)
Sequence of KiSS-1 receptor (Homo sapiens) (Q969F8 whole entry, looked up): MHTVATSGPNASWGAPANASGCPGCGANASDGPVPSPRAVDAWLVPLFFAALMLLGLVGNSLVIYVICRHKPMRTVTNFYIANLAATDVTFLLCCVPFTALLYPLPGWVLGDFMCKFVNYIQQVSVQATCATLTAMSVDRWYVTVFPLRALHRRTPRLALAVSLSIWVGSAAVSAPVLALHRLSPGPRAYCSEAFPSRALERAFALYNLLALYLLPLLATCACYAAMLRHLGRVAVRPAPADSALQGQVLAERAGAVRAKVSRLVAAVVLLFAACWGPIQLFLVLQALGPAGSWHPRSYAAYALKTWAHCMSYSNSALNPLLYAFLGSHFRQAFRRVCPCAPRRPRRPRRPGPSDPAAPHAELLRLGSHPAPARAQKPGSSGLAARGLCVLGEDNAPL
Procedure, shortened: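 Agonist activity is monitored as intracellular calcium rise in engineered HEK293 cells carrying human KISS1R. Cells are dye-loaded for 1 h at 37 C before compound addition, and fluorescence is recorded for 3 min.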

[5] = G protein-coupled receptor (GPCR) small molecule agonists, calcium flux assay: HEK293 wild type cell line counter screen (AID 1920065)
Procedure, shortened: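 Seed cells, incubate 18 h (37 C, 5% CO2); add calcium dye, 1 h at 37 C; pin-transfer compounds, ATP control or DMSO; read fluorescence 480/540 nm each second for 3 min.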

[6] = p53 small molecule agonists, cell-based qHTS assay with rat liver microsomes (AID 1963578)
Procedure, shortened: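 Read-out is beta-lactamase reporter fluorescence (LiveBLAzer, 2 h, room temperature, dark) in p53RE-bla cells treated 16 h at 37 C with compound, rat liver microsomes and NADPH, both 0.5 mg/mL final.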

[7] = p53 small molecule agonists, cell-based qHTS assay with human liver microsomes: qHTS cell viability counter screen (AID 1963579); also: nearly all actives have a fitted effect of over 45% in size; also: potency is read from the fitted curve at half-maximal effect
Procedure, shortened: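 Cells carrying the p53 response-element beta-lactamase reporter are treated for 16 h at 37 C with test compounds in the presence of human liver microsomes and NADPH (both 0.5 mg/mL final); ATP-based CellTiter-Glo luminescence then reports viability.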

[8] = p53 small molecule agonists, cell-based qHTS assay with rat liver microsomes: qHTS cell viability counter screen (AID 1963580); also: nearly all actives have a fitted effect of over 45% in size
Procedure, shortened: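 Luminescent ATP readout (CellTiter-Glo, 30 min at room temperature) reports viability of p53RE-bla HCT-116 cells after 16 h at 37 C with test compounds under metabolic activation by rat liver microsomes and NADPH at 0.5 mg/mL final each.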

[9] = p53 small molecule agonists, cell-based qHTS assay: qHTS cell viability counter screen (AID 1963581); also: nearly all actives have a fitted effect of over 45% in size
Procedure, shortened: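 Viability was counter-screened in parallel with the p53 agonist reporter by measuring intracellular ATP luminescence in the same HCT-116 p53RE-bla wells after 16 h compound treatment at 37 C.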

[10] = p53 small molecule agonists, cell-based qHTS assay (AID 1963582; active = well fitted activation curve with a large enough effect in the signal ratio in the repeat runs, not every such curve was filed as active; the % refers to the signal ratio)
Procedure, shortened: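 Cells carrying a p53-responsive bla reporter are treated with test compounds for 16 h at 37 C; beta-lactamase activity is then detected with LiveBLAzer B/G FRET substrate after 2 h at room temperature.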

[11] = molecular target: 5-hydroxytryptamine receptor 2A (Homo sapiens) (UniProt P28223); assay: 5-hydroxytryptamine receptor 2A (HTR2A) small molecule antagonists, cell-based qHTS assay (AID 1963586); also: nearly all actives have a fitted effect of over 45% in size; also: potency is read from the fitted curve at half-maximal effect
Sequence of 5-hydroxytryptamine receptor 2A (Homo sapiens) (P28223 whole entry, looked up): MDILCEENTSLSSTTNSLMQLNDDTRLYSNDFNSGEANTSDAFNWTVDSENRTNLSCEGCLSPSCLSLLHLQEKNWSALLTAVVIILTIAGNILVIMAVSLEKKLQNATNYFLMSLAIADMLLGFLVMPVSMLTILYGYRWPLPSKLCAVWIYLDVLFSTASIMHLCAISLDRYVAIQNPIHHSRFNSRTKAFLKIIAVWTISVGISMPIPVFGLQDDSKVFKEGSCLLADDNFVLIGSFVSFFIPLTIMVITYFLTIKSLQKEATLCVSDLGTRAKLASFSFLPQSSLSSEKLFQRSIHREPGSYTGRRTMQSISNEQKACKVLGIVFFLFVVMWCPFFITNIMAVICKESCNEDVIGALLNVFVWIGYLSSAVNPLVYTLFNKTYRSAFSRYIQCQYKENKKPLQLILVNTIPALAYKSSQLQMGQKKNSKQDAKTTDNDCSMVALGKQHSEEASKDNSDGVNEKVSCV
Procedure, shortened: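 CHO cells stably expressing human HTR2A were plated for 18 h at 37 C, then loaded with calcium dye for 1 h. Compounds were preincubated 5 min at room temperature before DOI (4 nM solution) was added. Kinetic fluorescence was read for 3 min.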

[12] = molecular target: 5-hydroxytryptamine receptor 2A (Homo sapiens) (UniProt P28223); assay: 5-hydroxytryptamine receptor 2A (HTR2A) small molecule agonists, cell-based qHTS assay (AID 1963587); also: nearly all actives have a fitted effect of over 30% in size; also: potency is read from the fitted curve at half-maximal effect
Procedure, shortened: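 HTR2A-CHO cells, plated 18 h at 37 C/5% CO2, dye-loaded 1 h at 37 C; compounds in DMSO added by pin tool (agonist mode). Intracellular calcium flux read as kinetic fluorescence on FDSS over 2 min at 1 s intervals.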

[13] = molecular target: Muscarinic acetylcholine receptor M1 (Homo sapiens) (UniProt P11229); assay: Cholinergic receptor muscarinic 1 (CHRM1) small molecule antagonists, cell-based qHTS assay (AID 1963588); also: nearly all actives have a fitted effect of over 40% in size
Sequence of Muscarinic acetylcholine receptor M1 (Homo sapiens) (P11229 whole entry, looked up): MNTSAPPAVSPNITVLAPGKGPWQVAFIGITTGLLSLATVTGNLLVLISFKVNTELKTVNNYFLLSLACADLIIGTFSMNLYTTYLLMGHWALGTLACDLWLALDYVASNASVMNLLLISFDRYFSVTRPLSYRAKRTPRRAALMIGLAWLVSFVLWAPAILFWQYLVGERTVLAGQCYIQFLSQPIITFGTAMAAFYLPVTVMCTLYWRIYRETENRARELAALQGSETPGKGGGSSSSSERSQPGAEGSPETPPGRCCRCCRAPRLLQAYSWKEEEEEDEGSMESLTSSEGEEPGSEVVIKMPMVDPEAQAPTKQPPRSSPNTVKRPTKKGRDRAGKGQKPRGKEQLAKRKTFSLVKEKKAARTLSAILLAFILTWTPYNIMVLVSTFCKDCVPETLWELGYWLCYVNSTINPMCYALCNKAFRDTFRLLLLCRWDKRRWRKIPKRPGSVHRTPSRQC
Procedure, shortened: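 Compounds were tested at 15 concentrations in three independent runs. Dye-loaded CHRM1-CHO cells were exposed 5 min at room temperature before stimulation by acetylcholine added at 50nM. Intracellular calcium was read kinetically on FDSS for 3 min.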

[14] = cAMP Responsive Elements (CRE) small molecule agonists, cell-based qHTS assay (AID 1963590)
Procedure, shortened: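 Cells carrying a CRE-driven beta-lactamase reporter (HEK 293T) are seeded, incubated overnight (18 h), and treated with test compounds for 3 h at 37 C; reporter activity is then detected with a FRET substrate after 2 h at room temperature.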

[15] = cAMP Responsive Elements (CRE) small molecule antagonists, cell-based qHTS assay (AID 1963591; active = well fitted inhibition curve with a large enough effect in the signal ratio in the repeat runs, not every such curve was filed as active; the % refers to the signal ratio)
Procedure, shortened: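 Cells (CRE-bla HEK 293T, DMEM with 10% dialyzed FBS and 25 mM HEPES) are seeded and incubated 18 h. Compounds are added with NKH477 agonist at 0.25 uM final for 3 h, then FRET substrate for 2 h.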

[16] = molecular target: Beta-2 adrenergic receptor (Homo sapiens) (UniProt P07550); assay: Adrenergic beta2 receptor (ADRB2) small molecule antagonists, cell-based qHTS assay (AID 1963592); also: series mostly up to about 92 µM; nearly all actives have a fitted effect of over 50% in size
Sequence of Beta-2 adrenergic receptor (Homo sapiens) (P07550 whole entry, looked up): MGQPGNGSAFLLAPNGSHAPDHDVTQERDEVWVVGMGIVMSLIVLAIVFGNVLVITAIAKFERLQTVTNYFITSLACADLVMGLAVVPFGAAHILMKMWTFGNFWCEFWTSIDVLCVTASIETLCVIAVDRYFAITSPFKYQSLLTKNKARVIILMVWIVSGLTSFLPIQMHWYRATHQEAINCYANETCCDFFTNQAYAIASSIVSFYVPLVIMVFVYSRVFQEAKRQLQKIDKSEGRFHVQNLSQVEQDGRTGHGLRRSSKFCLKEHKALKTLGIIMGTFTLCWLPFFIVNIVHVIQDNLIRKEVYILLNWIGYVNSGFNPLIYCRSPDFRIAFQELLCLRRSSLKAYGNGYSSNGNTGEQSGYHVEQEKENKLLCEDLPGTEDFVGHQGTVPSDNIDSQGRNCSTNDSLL
Procedure, shortened: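 Assay format: CHO-ADRB2 cells, 18-20hr seeding at 37C/5% CO2, then compound plus 1nM isoproterenol agonist mix for 0.5hr RT. Homogeneous time-resolved fluorescence cAMP detection after 1hr, expressed as 665/615 nm ratio.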

[17] = molecular target: D(2) dopamine receptor (Homo sapiens) (UniProt P14416); assay: Dopamine D2 receptor (DRD2) small molecule agonists, cell-based qHTS assay (AID 1963594); also: nearly all actives have a fitted effect of over 35% in size
Sequence of D(2) dopamine receptor (Homo sapiens) (P14416 whole entry, looked up): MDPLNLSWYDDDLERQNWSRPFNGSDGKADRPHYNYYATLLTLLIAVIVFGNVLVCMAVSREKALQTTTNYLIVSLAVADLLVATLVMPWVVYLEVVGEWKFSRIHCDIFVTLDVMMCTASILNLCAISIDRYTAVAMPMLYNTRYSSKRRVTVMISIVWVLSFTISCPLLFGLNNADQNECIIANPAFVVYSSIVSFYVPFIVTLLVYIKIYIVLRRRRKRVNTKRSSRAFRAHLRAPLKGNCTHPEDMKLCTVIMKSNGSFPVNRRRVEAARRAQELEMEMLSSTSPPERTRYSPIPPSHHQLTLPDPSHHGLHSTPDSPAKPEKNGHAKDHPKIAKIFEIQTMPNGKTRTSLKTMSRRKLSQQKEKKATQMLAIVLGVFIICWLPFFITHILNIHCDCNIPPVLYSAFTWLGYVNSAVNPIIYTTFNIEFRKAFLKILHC
Procedure, shortened: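 HEK293 cells stably expressing DRD2 were cultured 24 h at 37 C, then given Ro20-1724 (0.1 mM final) and compounds for 10 min at room temperature. NKH477 (200nM) was then added for 30 min. cAMP was read by HTRF.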

[18] = molecular target: D(2) dopamine receptor (Homo sapiens) (UniProt P14416); assay: Dopamine D2 receptor (DRD2) small molecule antagonists, cell-based qHTS assay (AID 1963595; active = well fitted inhibition curve with a large enough effect in the signal ratio in the repeat runs, with a control signal flat; the % refers to the signal ratio)
Procedure, shortened: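 In this cell-based antagonist screen, compounds act for 10 min at room temperature before a 30 min challenge with 12 nM quinpirole and 200 nM NKH477. cAMP is quantified by HTRF competition in DRD2-HEK293 cells containing 0.1 mM Ro20-1724.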

[19] = molecular target: Muscarinic acetylcholine receptor M1 (Homo sapiens) (UniProt P11229); assay: Cholinergic receptor muscarinic 1 (CHRM1) small molecule agonists, cell-based qHTS assay (AID 1963589); also: nearly all actives have a fitted effect of over 35% in size
Procedure, shortened: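 Cells were plated and incubated 18 h at 37 C/5% CO2, loaded with calcium dye for 1 h at 37 C, then treated with compounds in DMSO. Fluorescence was recorded kinetically at 1 sec intervals.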

[20] = molecular target: Beta-2 adrenergic receptor (Homo sapiens) (UniProt P07550); assay: Adrenergic beta2 receptor (ADRB2) small molecule agonists, cell-based qHTS assay (AID 1963593);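 also: CHO cells stably overexpressing human ADRB2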
Procedure, shortened: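 CHO cells stably over-expressing ADRB2 were plated overnight at 37C, then dosed with compounds plus a stimulation mix containing 100uM IBMX and 25uM Ro-20-1724 for 0.5hr at room temperature. cAMP was measured by HTRF competition, 1hr.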

Measured: Potency

Cc1cc(C)cc([N+](=O)[O-])c1
not listed: [19] | [20]
inactive: all other assays above

CC1(N)CCC(C(C)(C)N)CC1 (configuration not stated)
not listed: [6] | [7] | [8] | [11] | [20]
inactive: all other assays above

CC(N)C12CC3CC(CC(C3)C1)C2 (configuration not stated)
not listed: [11] | [12] | [13] | [19]
inactive: all other assays above

CCN1CCC[C@H]1CNC(=O)c1cc(S(N)(=O)=O)ccc1OC
not listed: [11] | [12] | [13] | [17] | [18] | [19]
inactive: all other assays above

CC(C)Cc1ccc(C(C)C(=O)OCc2ccccn2)cc1 (configuration not stated)
active: [11] 2.05 µM
not listed: [13] | [14] | [15] | [17]
inactive: all other assays above

Cc1cc(=O)oc2cc(O[C@@H]3SC[C@@H](O)[C@H](O)[C@H]3O)ccc12
not listed: [18] | [20]
inactive: all other assays above

Cc1c(C)c2c(c(C)c1OC(=O)CCC(=O)OCCO)CC[C@@](C)(CCC[C@H](C)CCC[C@H](C)CCCC(C)C)O2
active: [1] 26.6 µM
not listed: [13] | [14] | [15] | [19] | [20]
inactive: all other assays above

CC(=O)NCCCCCC(=O)O
not listed: [9] | [10]
inactive: all other assays above

O=C(O)C(Cc1cc(I)c(O)c(I)c1)c1ccccc1 (configuration not stated)
not listed: [8] | [9] | [14] | [18] | [20]
inactive: all other assays above

C#CC(O)CCCCC (configuration not stated)
not listed: [9]
inactive: all other assays above

CC(C)(O)c1ccc(CNC(=O)c2cccnc2Oc2ccc(F)cc2)cc1
not listed: [7] | [8] | [14] | [15] | [20]
inactive: all other assays above

ClCCl
not listed: [8] | [13]
inactive: all other assays above

O=Cc1c2ccccc2c(Cl)c2ccccc12
active: [2] 7.51 µM
not listed: [9] | [10] | [13] | [16]
inactive: all other assays above

CCCCCCCCCOC(=O)c1ccccc1C(=O)OCCCCCCCCC
not listed: [10] | [20]
inactive: all other assays above

CCCCCCCC/C=C\CCCCCCCCN
active: [12] 21.3 µM
not listed: [6] | [11] | [20]
inactive: all other assays above

CCCCCCC/C=C/C=O
not listed: [10] | [14]
inactive: all other assays above

CCCC(C)C=O (configuration not stated)
not listed: [8] | [17] | [18] | [20]
inactive: all other assays above

O=C(O)c1cc(O)c2ccccc2c1O
active: [1] 6.11 µM | [2] 1.72 µM | [7] 8.14 µM
not listed: [10] | [14] | [18] | [20]
inactive: all other assays above

CN1[C@@H]2CC[C@H]1CC(OC(=O)c1c[nH]c3ccccc13)C2 (some centres not stated)
not listed: [9] | [11] | [12] | [13] | [14] | [16] | [19] | [20]
inactive: all other assays above

CCOc1ccccc1O[C@H](c1ccccc1)[C@H]1CNCCO1
not listed: [7] | [11] | [12] | [13] | [16] | [17] | [20]
inactive: all other assays above

NC1CCN(c2cccc(Cl)n2)CC1
active: [12] 0.268 µM
not listed: [7] | [9] | [11] | [18] | [20]
inactive: all other assays above

CC(=O)NC(=O)c1ccccc1O
not listed: [6] | [11] | [12] | [13] | [17] | [20]
inactive: all other assays above

Oc1c(Br)cc(Br)c2cccnc12
active: [1] 2.66 µM | [2] 0.841 µM
not listed: [9] | [14] | [20]
inactive: all other assays above

Cc1cc(OI)c(C(C)C)cc1-c1cc(C(C)C)c(OI)cc1C
not listed: [7] | [10] | [20]
inactive: all other assays above

Cc1ccc2c(c1)C(=O)c1ccccc1C2=O
active: [2] 2.72 µM
not listed: [9] | [12] | [14] | [15]
inactive: all other assays above

CCCCCCCCCCCBr
not listed: [9] | [10] | [20]
inactive: all other assays above

Nc1ccc(Cl)c([N+](=O)[O-])c1
active: [2] 54.5 µM
not listed: [10] | [14]
inactive: all other assays above
